Inconclusive results are not listed. Entries that show only a call come without a potency. Calls of active or inactive are those of the source. Calls come from the whole dose curve; as a rule, active = well fitted inhibition curve with a large enough effect; inconclusive = small, poorly fitted or top-dose-only effect; inactive = no such curve, though single readings can be large or run the other way.
molecular target: Retinaldehyde dehydrogenase 3 (Homo sapiens) (UniProt P47895); assay: qHTS for Inhibitors of the Aldehyde Dehydrogenase Family (ALDH1A3) Primary screen (AID 2061315); settings: ALDH inhibition qHTS; series mostly up to 56 µM

SMILES | Potency
O=S(=O)(Nc1ccccc1)c1ccc(NCc2cccc(Cl)c2O)cc1 | inactive
COc1cccc(C2c3c(ncn(-c4cccc(C)c4)c3=N)Oc3ccc4ccccc4c32)c1 (stereo not given) | inactive
O=[S+]([O-])(Nc1ccc(C2CCNCC2)cc1)c1ccc(NCc2ccc(Cl)cc2O)cc1 | inactive
COc1ccc(NS(=O)(=O)c2ccc(C)cc2)c(C(=O)Nc2nc(-c3ccccc3)cs2)c1 | inactive
COc1cc(-c2nc(Nc3ccc(F)c(F)c3)c3ccccc3n2)ccn1 | inactive
Cc1cc(C)nc(/N=C(\NC#N)N2CCN(c3cccc(C(F)(F)F)c3)CC2)c1 | inactive
CNc1cc2c(cc1S(=O)(=O)Nc1ccc(C)c(C)c1)CCC(=O)N2 | inactive
O=C(O)c1ccc(O)c2ncc(N3CCCCC3CCc3ccccn3)cc12 (stereo not given) | inactive
N#Cc1cccc(NS(=O)(=O)c2ccc3c(c2)CCC(=O)N3)c1 | inactive
Cc1ccc(C(=O)NC2CCN(C#N)CC2)cc1 | inactive
N#Cc1nc(NCCCO)nc(Nc2ccccc2)n1 | inactive
O=C1CCCC2=C1C(c1[nH]ncc1Cl)N=C(Nc1nc3cc([S+](=O)([O-])N4CCCC4)ccc3o1)N2 (stereo not given) | inactive
Cc1cnc(-c2ccccc2C(C)C)nc1NCc1ccc(-c2cccc(S(N)(=O)=O)c2)cc1 | inactive
CC(C)(C)c1ccc(NC(=O)c2cccs2)cn1 | inactive
Cc1ccc(S(=O)(=O)Nc2cc3c(cc2C(=O)Nc2nc(-c4ccccc4)cs2)OCO3)cc1 | inactive
Cc1nc(NC2CCCCC2)c2nc(-c3ccccc3)n(CC3CCN(C)CC3)c2n1 | inactive
CCCCNc1nc(C)nc2c1nc(C)n2CCC | inactive
CC(=O)Nc1sc2c(c1-c1ccc(F)cc1)CCNC2 | inactive
O=C(O)c1ccc(-c2ccc3ncnc(N4CCOCC4)c3c2)o1 | inactive
Cc1cnc(-c2ccccc2C(C)C)nc1NCc1ccc(C2CCCNC2)cc1 (stereo not given) | inactive

SMILES | Potency
CCC(C)C(=O)OC1C(C)C2(O)C(C=C(CO)CC3(O)C(=O)C(C)=CC32)C2C(C)(C)C12OC(=O)C(C)C (stereo not given) | inactive
O=C(Nc1ccc(-c2cn[nH]c2)cc1)Nc1nnc(-c2ccncc2)s1 | inactive
O=C(COC(=O)CNC(=O)C1CCCCC1)Nc1cc(C(F)(F)F)ccc1Cl | inactive
O=C1CCc2cc(S(=O)(=O)Nc3ccc4ccccc4c3)ccc2N1 | inactive
O=C(Nc1ccc(Oc2ccccc2)cc1)Nc1nnc(-c2ccncc2)s1 | inactive
O=C1CCCC2=C1C(c1[nH]ncc1Cl)N=C(Nc1nccs1)N2 (stereo not given) | inactive
C=CC1C(OC2OC(CO)C(O)C(O)C2O)OC=C2C(=O)N3C(C(=O)O)Cc4c([nH]c5ccccc45)C3CC21 (stereo not given) | inactive
Cc1nc(NC2CCCCC2)c2nc(-c3ccccc3)n(CCN(C)C)c2n1 | inactive
COc1cc(-c2ncn(/C=C\C(=O)OC(C)C)n2)cc(C(F)(F)F)c1 | inactive
O=c1cc(CN2CCCN(c3ccc(C(F)(F)F)cn3)CC2)nc2ccccn12 | inactive
CN(C)c1ccc(-c2cc(O)c3ncccc3c2)cc1 | inactive
Cc1ccc(S(=O)(=O)Nc2cnccc2C(=O)Nc2nc(-c3ccccc3)cs2)cc1 | inactive
Cc1cc(NS(=O)(=O)c2cc3c(cc2F)NC(=O)CC3)ccc1Cl | inactive
OCc1ccnc(NC(=S)N2CCN(c3cccc(C(F)(F)F)c3)CC2)c1 | inactive
CCCCc1ccc(C(=O)Nc2ccc(S(=O)(=O)Nc3nccs3)cc2)cc1 | inactive
C=C1C(=O)O[C@@H]2/C=C(\CO)CC/C=C(/C=O)C[C@@H](O)[C@@H]12 | inactive
FC(F)(F)c1cccc(-c2ccc(CNc3nc(-c4ccccc4C(F)(F)F)nc4ccccc34)cc2)c1 | inactive
Cc1ccccc1-c1nc(NCc2cccs2)c2ccccc2n1 | inactive
Cc1nc(NC2CCCCC2)c2nc(-c3ccccc3)n(CCN3CCCC3)c2n1 | inactive
O=C1CCCC2=C1C1(CCCC1)N=C(Nc1nc3ccccc3o1)N2 | inactive

Reference: PubChem BioAssay (NCATS)
